# Measurements as given in the supplement of paper PMC6555819.
# Legend:
# Test in all cases: PBM binding z-score (relative to random genomic background probes); higher = stronger binding; sequences stand for … in GC…GCGATTGACAGCGTAGAATGAAGG
# [1] = tested on: PPARg:RXRa DBDmut IVT, anti-RXR (DBD mutation: RXRa K156A/R161A, NR concentration 270 nM, RXRa partner concentration 90 nM)
# In short: (§1)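 Probes were double-stranded and carried 34-nt variable regions with direct-repeat seeds, single-nucleotide variants, half-site ablations and random human genomic background sequences, printed on custom Agilent 4×180K protein-binding microarrays. Arrays were incubated 1 h with ligand-free nuclear receptor dimers in PBS pH 7.4, 2% milk, 0.02% Triton X-100, 1 mM DTT, 0.2 mg/mL BSA and 0.4 mg/ml salmon testes DNA. Antibodies against each partner (one per run) detected binding, and scanned fluorescence was regression-normalized. Binding z-scores use the random background probes as reference.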
# [2] = tested on: PPARg:RXRa IVT, anti-PPARg (NR concentration 270 nM, RXRa partner concentration 90 nM)
# In short: as §1
# [3] = tested on: PPARg DBDmut:RXRa IVT, anti-PPARg (DBD mutation: PPARg1 K132A/R137A, NR concentration 270 nM, RXRa partner concentration 90 nM)
# In short: as §1
# [4] = tested on: PPARg DBDmut IVT, anti-PPARg (DBD mutation: PPARg1 K132A/R137A, NR concentration 270 nM)
# In short: as §1
# [5] = tested on: PPARg homodimer (NR concentration 180 nM)
# In short: as §1
# [6] = tested on: PXR:RXRa (NR concentration 270 nM, RXRa partner concentration 90 nM)
# In short: as §1
# [7] = tested on: PXR homodimer (NR concentration 270 nM)
# In short: as §1
# [8] = tested on: RARa:RXR (NR concentration 270 nM, RXRa partner concentration 90 nM)
# In short: as §1
# [9] = tested on: RARa homodimer (NR concentration 270 nM)
# In short: as §1
# [10] = tested on: RARb:RXRa (NR concentration 270 nM, RXRa partner concentration 90 nM)
# In short: as §1
sequence,measurement,setting,value
TCGAGTAGGTTACCATTGGGGCATTCAGCTTTCT,PBM binding z-score,[1],3.26
same,PBM binding z-score,[2],2.88
same,PBM binding z-score,[3],-0.0492
same,PBM binding z-score,[4],-0.763
same,PBM binding z-score,[5],-0.00669
same,PBM binding z-score,[6],0.0838
same,PBM binding z-score,[7],-0.677
same,PBM binding z-score,[8],0.409
same,PBM binding z-score,[9],-0.577
same,PBM binding z-score,[10],0.817
GCTCGGAGGATAAGGTCAGAGCTTTGTCCGTAGA,PBM binding z-score,[1],-0.248
same,PBM binding z-score,[2],0.29
same,PBM binding z-score,[3],-0.531
same,PBM binding z-score,[4],-1.51
same,PBM binding z-score,[5],0.565
same,PBM binding z-score,[6],1.86
same,PBM binding z-score,[7],-0.244
same,PBM binding z-score,[8],2.62
same,PBM binding z-score,[9],-0.904
same,PBM binding z-score,[10],3.29
TCGAGTGGGTTACCAATGGGGCATTCAGCTTTCT,PBM binding z-score,[1],2.12
same,PBM binding z-score,[2],1.77
same,PBM binding z-score,[3],-0.245
same,PBM binding z-score,[4],-0.482
same,PBM binding z-score,[5],-0.73
same,PBM binding z-score,[6],-0.197
same,PBM binding z-score,[7],-0.99
same,PBM binding z-score,[8],-0.236
same,PBM binding z-score,[9],-0.45
same,PBM binding z-score,[10],0.353
ACTACTAGTTGAGACGAGGGCAACCGATAGGTTG,PBM binding z-score,[1],0.0475
same,PBM binding z-score,[2],0.419
same,PBM binding z-score,[3],0.298
same,PBM binding z-score,[4],0.0425
same,PBM binding z-score,[5],0.265
same,PBM binding z-score,[6],1.22
same,PBM binding z-score,[7],0.4
same,PBM binding z-score,[8],0.775
same,PBM binding z-score,[9],0.103
same,PBM binding z-score,[10],0.93
CCTACTAGGCCACGAAAGGTCATTGATTCAGTGA,PBM binding z-score,[1],6.91
same,PBM binding z-score,[2],6.28
same,PBM binding z-score,[3],0.693
same,PBM binding z-score,[4],0.0553
same,PBM binding z-score,[5],3.43
same,PBM binding z-score,[6],5.44
same,PBM binding z-score,[7],1.96
same,PBM binding z-score,[8],5.45
same,PBM binding z-score,[9],2.79
same,PBM binding z-score,[10],4.06
CCAGACAGGCGAAAGGTAACTCAGTCTGGTACGC,PBM binding z-score,[1],-0.357
same,PBM binding z-score,[2],-0.108
same,PBM binding z-score,[3],-0.986
same,PBM binding z-score,[4],-1.21
same,PBM binding z-score,[5],-0.19
same,PBM binding z-score,[6],-0.328
same,PBM binding z-score,[7],-0.718
same,PBM binding z-score,[8],-0.0922
same,PBM binding z-score,[9],-0.38
same,PBM binding z-score,[10],-0.0959
CGAACGAGGGCATGAGTTAATAGCAAATGCCGAT,PBM binding z-score,[1],2.98
same,PBM binding z-score,[2],2.1
same,PBM binding z-score,[3],-0.0604
same,PBM binding z-score,[4],0.0299
same,PBM binding z-score,[5],-0.39
same,PBM binding z-score,[6],0.548
same,PBM binding z-score,[7],0.0291
same,PBM binding z-score,[8],0.254
same,PBM binding z-score,[9],-0.352
same,PBM binding z-score,[10],1.89
AATACAGGGTCATCGCAGGCCAGAGTACGCACAG,PBM binding z-score,[1],2.75
same,PBM binding z-score,[2],4.33
same,PBM binding z-score,[3],1.54
same,PBM binding z-score,[4],0.985
same,PBM binding z-score,[5],1.94
same,PBM binding z-score,[6],5.07
same,PBM binding z-score,[7],0.737
same,PBM binding z-score,[8],4.69
same,PBM binding z-score,[9],1.07
same,PBM binding z-score,[10],4.45
GATACAGGGTCAGTTAGAGGCCAGAGTATGGAAA,PBM binding z-score,[1],1.02
same,PBM binding z-score,[2],1.82
same,PBM binding z-score,[3],0.545
same,PBM binding z-score,[4],0.433
same,PBM binding z-score,[5],2.89
same,PBM binding z-score,[6],2.85
same,PBM binding z-score,[7],1.17
same,PBM binding z-score,[8],3.86
same,PBM binding z-score,[9],0.673
same,PBM binding z-score,[10],3.77
ACAGACAGGAGATGAAGGTAACTCAGGCTATCAT,PBM binding z-score,[1],-0.00945
same,PBM binding z-score,[2],-0.0699
same,PBM binding z-score,[3],1.32
same,PBM binding z-score,[4],0.405
same,PBM binding z-score,[5],0.572
same,PBM binding z-score,[6],0.128
same,PBM binding z-score,[7],0.841
same,PBM binding z-score,[8],0.204
same,PBM binding z-score,[9],0.797
same,PBM binding z-score,[10],0.539
CCTGCTAGGTCATGGTCAGCTACTCTACAGTATG,PBM binding z-score,[1],4.23
same,PBM binding z-score,[2],3.88
same,PBM binding z-score,[3],0.29
same,PBM binding z-score,[4],0.349
same,PBM binding z-score,[5],1.41
same,PBM binding z-score,[6],0.866
same,PBM binding z-score,[7],-0.32
same,PBM binding z-score,[8],2.09
same,PBM binding z-score,[9],-0.0662
same,PBM binding z-score,[10],4.04
TCTGCTAGGTCGACGATGGTCAGCTAATCTGCTA,PBM binding z-score,[1],1.12
same,PBM binding z-score,[2],0.905
same,PBM binding z-score,[3],-0.448
same,PBM binding z-score,[4],-0.108
same,PBM binding z-score,[5],-1.39
same,PBM binding z-score,[6],-0.185
same,PBM binding z-score,[7],-1.16
same,PBM binding z-score,[8],0.0229
same,PBM binding z-score,[9],-1.42
same,PBM binding z-score,[10],1.16
AGAATGACGTTATACGTAGATCAGGGAAGAAAGT,PBM binding z-score,[1],-1.31
same,PBM binding z-score,[2],-0.2
same,PBM binding z-score,[3],0.276
same,PBM binding z-score,[4],1.24
same,PBM binding z-score,[5],-0.321
same,PBM binding z-score,[6],-0.696
same,PBM binding z-score,[7],0.0404
same,PBM binding z-score,[8],-0.492
same,PBM binding z-score,[9],-0.733
same,PBM binding z-score,[10],-0.573
CGTAAAAGTTCAACTAAGGTAACGTAAAGCACGC,PBM binding z-score,[1],0.183
same,PBM binding z-score,[2],1.6
same,PBM binding z-score,[3],1.17
same,PBM binding z-score,[4],1.06
same,PBM binding z-score,[5],2.7
same,PBM binding z-score,[6],4.97
same,PBM binding z-score,[7],2.61
same,PBM binding z-score,[8],3.8
same,PBM binding z-score,[9],1.67
same,PBM binding z-score,[10],5.13
GCTTGTAGATAAAGGTTAAGAAAGACTAAGCTAA,PBM binding z-score,[1],-0.151
same,PBM binding z-score,[2],0.466
same,PBM binding z-score,[3],0.79
same,PBM binding z-score,[4],-0.0657
same,PBM binding z-score,[5],0.422
same,PBM binding z-score,[6],0.774
same,PBM binding z-score,[7],-0.193
same,PBM binding z-score,[8],1.62
same,PBM binding z-score,[9],0.598
same,PBM binding z-score,[10],1.66
CCGACTGGGGCATAAAGGTTACCATACCATCCGG,PBM binding z-score,[1],1.89
same,PBM binding z-score,[2],3.25
same,PBM binding z-score,[3],-0.548
same,PBM binding z-score,[4],-1.23
same,PBM binding z-score,[5],1.42
same,PBM binding z-score,[6],1.3
same,PBM binding z-score,[7],-0.303
same,PBM binding z-score,[8],1.83
same,PBM binding z-score,[9],0.301
same,PBM binding z-score,[10],1.89
CCTACTGGGCCATCAGGTCATTGAAATCAACGTT,PBM binding z-score,[1],4.17
same,PBM binding z-score,[2],4.91
same,PBM binding z-score,[3],-0.467
same,PBM binding z-score,[4],-0.409
same,PBM binding z-score,[5],0.78
same,PBM binding z-score,[6],1.25
same,PBM binding z-score,[7],0.298
same,PBM binding z-score,[8],1.68
same,PBM binding z-score,[9],0.289
same,PBM binding z-score,[10],2.04
GCTTATGGGTCAAAGGTTATAGCATGAATAGAAT,PBM binding z-score,[1],7.1
same,PBM binding z-score,[2],7.2
same,PBM binding z-score,[3],2.03
same,PBM binding z-score,[4],2.31
same,PBM binding z-score,[5],2.17
same,PBM binding z-score,[6],5.71
same,PBM binding z-score,[7],0.209
same,PBM binding z-score,[8],7.4
same,PBM binding z-score,[9],1.13
same,PBM binding z-score,[10],4.41
TAGCCTAGGTCATGGTCCAGTATACCACGCGAAC,PBM binding z-score,[1],2
same,PBM binding z-score,[2],3.39
same,PBM binding z-score,[3],0.0262
same,PBM binding z-score,[4],-0.185
same,PBM binding z-score,[5],0.886
same,PBM binding z-score,[6],1.64
same,PBM binding z-score,[7],-0.02
same,PBM binding z-score,[8],2.35
same,PBM binding z-score,[9],-0.386
same,PBM binding z-score,[10],3.78
CAAACTAGGTCACGAAAGGTCAAAGACGAATGAC,PBM binding z-score,[1],8.52
same,PBM binding z-score,[2],9.24
same,PBM binding z-score,[3],4.91
same,PBM binding z-score,[4],4.77
same,PBM binding z-score,[5],6.85
same,PBM binding z-score,[6],7.05
same,PBM binding z-score,[7],2.93
same,PBM binding z-score,[8],7.89
same,PBM binding z-score,[9],4.46
same,PBM binding z-score,[10],5.69
ATATGTAGGTTATCGCGTCATTCAGTTTGCGCAT,PBM binding z-score,[1],7.52
same,PBM binding z-score,[2],6.92
same,PBM binding z-score,[3],1.88
same,PBM binding z-score,[4],2.41
same,PBM binding z-score,[5],0.975
same,PBM binding z-score,[6],0.655
same,PBM binding z-score,[7],0.292
same,PBM binding z-score,[8],0.918
same,PBM binding z-score,[9],0.606
same,PBM binding z-score,[10],0.976
AGAACGAGGGCACGCTTAGTTGATAGCAGAGTAG,PBM binding z-score,[1],4.36
same,PBM binding z-score,[2],4.09
same,PBM binding z-score,[3],0.457
same,PBM binding z-score,[4],0.676
same,PBM binding z-score,[5],0.226
same,PBM binding z-score,[6],0.718
same,PBM binding z-score,[7],-0.259
same,PBM binding z-score,[8],1.06
same,PBM binding z-score,[9],-0.203
same,PBM binding z-score,[10],2.66
ACTAGCAGGCCAAGGGTCTCTCAAGATTAGTCCG,PBM binding z-score,[1],0.281
same,PBM binding z-score,[2],1.01
same,PBM binding z-score,[3],-1.04
same,PBM binding z-score,[4],-0.76
same,PBM binding z-score,[5],-0.604
same,PBM binding z-score,[6],-0.568
same,PBM binding z-score,[7],-0.576
same,PBM binding z-score,[8],-0.307
same,PBM binding z-score,[9],-1.21
same,PBM binding z-score,[10],0.516
CCTAGTTGGTCAAGGTCACACAAGCTATAGGTAC,PBM binding z-score,[1],2.43
same,PBM binding z-score,[2],4.01
same,PBM binding z-score,[3],1.16
same,PBM binding z-score,[4],1.04
same,PBM binding z-score,[5],4.16
same,PBM binding z-score,[6],4.47
same,PBM binding z-score,[7],2.97
same,PBM binding z-score,[8],4.29
same,PBM binding z-score,[9],2.77
same,PBM binding z-score,[10],4.33
